Several values for one entry are separate records, joined by “and”; a condition that tells them apart may be missing. Equal values may be shown once. Screen size: about 5,500 compounds; about 2,000 (36%) were called active. Inconclusive results (about 18%) are left out. Rule as the data show it: active = normalized growth mostly below about 0.91 (no sharp cut-off); inconclusive = no clear call, values can overlap the other calls; inactive = mostly above about 0.92. The list shows a part of the results.
Experiment: chemical genetic growth profiling, strain panel (AID 1159580);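 also: tested at 20 µM; growth read once vehicle control cultures reached saturation at 30 °C; 1 = growth at the plate median or of vehicle wells; lower values mean less growth of the strain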
Details: growth OD

Measured: normalized growth

COc1ccc2oc(-c3ccccc3)c(OC)c(=O)c2c1
0.674 (active) and 0.934 (inactive): S. cerevisiae deletion strains, locus YHR030C, strain SLT2, stronger effect = lower value
inactive: S. cerevisiae deletion strains, locus YBR021W, strain FUR4, stronger effect = lower value 0.925 | S. cerevisiae deletion strains, locus YBR229C, strain ROT2, stronger effect = lower value 0.929 | S. cerevisiae deletion strains, locus YDL185W, strain tfp1, stronger effect = lower value 0.923 | S. cerevisiae deletion strains, locus YDR150W, strain NUM1, stronger effect = lower value 0.944 | S. cerevisiae deletion strains, locus YEL061C, strain CIN8, stronger effect = lower value 0.938 | S. cerevisiae deletion strains, locus YER155C, strain BEM2, stronger effect = lower value 0.926 | S. cerevisiae deletion strains, locus YGL078C, strain dbp3, stronger effect = lower value 0.956 | S. cerevisiae deletion strains, locus YHR079C, strain IRE1, stronger effect = lower value 0.926 | S. cerevisiae deletion strains, locus YHR094C, strain hxt1, stronger effect = lower value 0.936 | S. cerevisiae deletion strains, locus YIL066C, strain RNR3, stronger effect = lower value 0.882 | S. cerevisiae deletion strains, locus YIL073C, strain SPO22, stronger effect = lower value 0.803 | S. cerevisiae deletion strains, locus YIL125W, strain kgd1, stronger effect = lower value 0.956 | S. cerevisiae deletion strains, locus YJL134W, strain LCB3, stronger effect = lower value 0.946 | S. cerevisiae deletion strains, locus YJR043C, strain POL32, stronger effect = lower value 0.863 | S. cerevisiae deletion strains, locus YJR066W, strain TOR1, stronger effect = lower value 0.867 | S. cerevisiae deletion strains, locus YKL068W, stronger effect = lower value 0.96 | S. cerevisiae deletion strains, locus YKL085W, strain MDH1 (second series), stronger effect = lower value 0.945 | S. cerevisiae deletion strains, locus YKL085W, strain MDH1, stronger effect = lower value 0.945 | S. cerevisiae deletion strains, locus YKL190W, strain CNB1, stronger effect = lower value 0.922 | S. cerevisiae deletion strains, locus YLR039C, strain RIC1, stronger effect = lower value 0.778 | S. cerevisiae deletion strains, locus YLR102C, strain apc9, stronger effect = lower value 0.93 | S. cerevisiae deletion strains, locus YLR113W, strain HOG1, stronger effect = lower value 0.937 | S. cerevisiae deletion strains, locus YLR262C, strain YPT6, stronger effect = lower value 0.801 | S. cerevisiae deletion strains, locus YLR371W, strain rom2, stronger effect = lower value 0.932 | S. cerevisiae deletion strains, locus YMR307W, strain GAS1, stronger effect = lower value 0.652 | S. cerevisiae deletion strains, locus YNL128W, strain TEP1, stronger effect = lower value 0.942 | S. cerevisiae deletion strains, locus YNL153C, strain GIM3, stronger effect = lower value 0.891 | S. cerevisiae deletion strains, locus YNL183C, strain NPR1, stronger effect = lower value 0.88 | S. cerevisiae deletion strains, locus YNL250W, strain rad50, stronger effect = lower value 0.9 | S. cerevisiae deletion strains, locus YNL322C, strain KRE1, stronger effect = lower value 0.947 | S. cerevisiae deletion strains, locus YOL012C, strain htz1 0.77 | S. cerevisiae deletion strains, locus YOR061W, strain CKA2, stronger effect = lower value 0.937 | S. cerevisiae deletion strains, locus YOR069W, strain VPS5, stronger effect = lower value 0.979 | S. cerevisiae deletion strains, locus YOR136W, strain idh2, stronger effect = lower value 0.922 | S. cerevisiae deletion strains, locus YOR231W, strain MKK1, stronger effect = lower value 0.918 | S. cerevisiae deletion strains, locus YPL055C, strain LGE1, stronger effect = lower value 0.767 | S. cerevisiae deletion strains, locus YPL241C, strain CIN2, stronger effect = lower value 0.959 | S. cerevisiae deletion strains, locus YPL256C, strain CLN2, stronger effect = lower value 0.939 | S. cerevisiae deletion strains, locus YPR141C, strain kar3, stronger effect = lower value 0.944
0.426 (active) and 0.93 (inactive): S. cerevisiae deletion strains, locus YJL095W, strain BCK1, stronger effect = lower value
active: S. cerevisiae deletion strains, locus YAL013W, strain DEP1, stronger effect = lower value 0.903 | S. cerevisiae deletion strains, locus YCL029C, strain bik1, stronger effect = lower value 0.906 | S. cerevisiae deletion strains, locus YDL035C, strain GPR1, stronger effect = lower value 0.846 | S. cerevisiae deletion strains, locus YDL074C, strain BRE1, stronger effect = lower value 0.71 | S. cerevisiae deletion strains, locus YDL101C, strain DUN1, stronger effect = lower value 0.888 | S. cerevisiae deletion strains, locus YDL134C, strain PPH21, stronger effect = lower value 0.828 | S. cerevisiae deletion strains, locus YDL192W, strain arf1, stronger effect = lower value 0.858 | S. cerevisiae deletion strains, locus YDR101C, strain arx1, stronger effect = lower value 0.887 | S. cerevisiae deletion strains, locus YDR162C, strain NBP2, stronger effect = lower value 0.719 | S. cerevisiae deletion strains, locus YDR318W, strain mcm21, stronger effect = lower value 0.808 | S. cerevisiae deletion strains, locus YDR388W, stronger effect = lower value 0.892 | S. cerevisiae deletion strains, locus YDR502C, strain sam2, stronger effect = lower value 0.867 | S. cerevisiae deletion strains, locus YER110C, stronger effect = lower value 0.861 | S. cerevisiae deletion strains, locus YER167W, strain BCK2, stronger effect = lower value 0.801 | S. cerevisiae deletion strains, locus YGL086W, strain mad1, stronger effect = lower value 0.882 | S. cerevisiae deletion strains, locus YGL248W, strain PDE1, stronger effect = lower value 0.814 | S. cerevisiae deletion strains, locus YGR078C, strain PAC10, stronger effect = lower value 0.748 | S. cerevisiae deletion strains, locus YGR135W, strain pre9, stronger effect = lower value 0.784 | S. cerevisiae deletion strains, locus YGR229C, strain SMI1, stronger effect = lower value 0.58 | S. cerevisiae deletion strains, locus YGR252W, strain gcn5, stronger effect = lower value 0.68 | S. cerevisiae deletion strains, locus YHR079C, strain IRE1 (second series), stronger effect = lower value 0.828 | S. cerevisiae deletion strains, locus YHR129C, strain ARP1, stronger effect = lower value 0.874 | S. cerevisiae deletion strains, locus YHR200W, strain rpn10, stronger effect = lower value 0.897 | S. cerevisiae deletion strains, locus YIR030C, strain dcg1, stronger effect = lower value 0.879 | S. cerevisiae deletion strains, locus YJL168C, strain set2, stronger effect = lower value 0.912 | S. cerevisiae deletion strains, locus YJL187C, strain SWE1 (second series), stronger effect = lower value 0.855 | S. cerevisiae deletion strains, locus YJR075W, strain HOC1, stronger effect = lower value 0.844 | S. cerevisiae deletion strains, locus YKL009W, strain mrt4, stronger effect = lower value 0.877 | S. cerevisiae deletion strains, locus YKR001C, strain vps1, stronger effect = lower value 0.764 | S. cerevisiae deletion strains, locus YLR058C, strain SHM2, stronger effect = lower value 0.88 | S. cerevisiae deletion strains, locus YLR268W, strain sec22, stronger effect = lower value 0.807 | S. cerevisiae deletion strains, locus YLR330W, strain CHS5, stronger effect = lower value 0.899 | S. cerevisiae deletion strains, locus YLR342W, strain FKS1 (second series), stronger effect = lower value 0.69 | S. cerevisiae deletion strains, locus YLR418C, strain cdc73, stronger effect = lower value 0.592 | S. cerevisiae deletion strains, locus YML016C, strain PPZ1, stronger effect = lower value 0.919 | S. cerevisiae deletion strains, locus YML032C, strain rad52, stronger effect = lower value 0.53 | S. cerevisiae deletion strains, locus YML124C, strain tub3, stronger effect = lower value 0.924 | S. cerevisiae deletion strains, locus YMR078C, strain ctf18, stronger effect = lower value 0.805 | S. cerevisiae deletion strains, locus YMR223W, strain ubp8, stronger effect = lower value 0.83 | S. cerevisiae deletion strains, locus YMR263W, strain SAP30, stronger effect = lower value 0.838 | S. cerevisiae deletion strains, locus YNL067W, strain RPL9B, stronger effect = lower value 0.837 | S. cerevisiae deletion strains, locus YNL233W, strain BNI4, stronger effect = lower value 0.78 | S. cerevisiae deletion strains, locus YNL271C, strain bni1, stronger effect = lower value 0.916 | S. cerevisiae deletion strains, locus YNL298W, strain CLA4, stronger effect = lower value 0.884 | S. cerevisiae deletion strains, locus YNL307C, strain MCK1, stronger effect = lower value 0.29 | S. cerevisiae deletion strains, locus YNR052C, strain pop2, stronger effect = lower value 0.899 | S. cerevisiae deletion strains, locus YOL006C, strain TOP1, stronger effect = lower value 0.359 | S. cerevisiae deletion strains, locus YOL147C, strain pex11, stronger effect = lower value 0.854 | S. cerevisiae deletion strains, locus YOR144C, strain elg1, stronger effect = lower value 0.92 | S. cerevisiae deletion strains, locus YOR184W, strain ser1, stronger effect = lower value 0.684 | S. cerevisiae deletion strains, locus YOR316C, strain cot1, stronger effect = lower value 0.916 | S. cerevisiae deletion strains, locus YPR119W, strain clb2, stronger effect = lower value 0.919 | S. cerevisiae deletion strains, locus YPR163C, strain tif3, stronger effect = lower value 0.634 | S. cerevisiae deletion strains, locus YPR167C, strain met16, stronger effect = lower value 0.916 | S. cerevisiae deletion strains, strain wtn01, stronger effect = lower value 0.832 | S. cerevisiae strains, strain wild type, stronger effect = lower value 0.895

— PubChem BioAssay AID1159580 (chemical genetic matrix, 2015)
